Bioassay records deposited in PubChem by several laboratories.
Most compounds without a hit are left out; they make up all but 3.1% or so of the library.
SKKanGAS inh = blocks kanamycin growth of S. pyogenes SKKanGAS strain | inhibition, % at 7.5 µM | BacTiter-Glo, 6 h | 300,000 tested, 1.3% active;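 active means mean replicate score, as percent of positive control median, at least 50; inconclusive means mean below 50 but one replicate at or above 50; inactive means mean and every replicate below 50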;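 further: strain carries kanamycin resistance gene driven by streptokinase promoter and grows in 40 µg/ml kanamycin; loss of luminescence reflects streptokinase promoter inhibition or plain growth inhibition; 0% = median of DMSO wells and 100% = positive control at its reference dose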
PP1 counter = blocks human PP1-alpha phosphatase, a PP5 counter-screen. P62136. purified PP1alpha, OMFP fluorescence. inhibition, % at 6.7 µM. 320,000 tested, 0.9% active;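 active means inhibition above the mean inhibition of all tested compounds plus 3 SD, computed separately for each screening campaign, cut at about 15% in these data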
CSC inhib = cancer stem cell inhibition; AID 2717; cancer stem cell-like cells viability, luminescence; 300,000 tested, 1.1% active; inhibition, % at 7.5 µM; in the data active means inhibition above about 75%; inconclusive means no clear call, values can overlap the other calls; tested in HMLE shEcad cells
Beta apoptosis = blocks beta cell apoptosis. INS-1E cytokine-induced death, ATP luminescence, 48 h; percent of positive-control rescue, neutral wells zero. protection from apoptosis, % (concentration not given with the values). 300,000 tested, 0.8% active. AID 435005;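 active means Every replicate reaches about 75%, or at least half do and their mean reaches it too, limit read from the data; inconclusive means At least half of replicates reach the limit but their mean does not; inactive means Under half of replicates reach the limit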;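 further: 0% = cytokine-treated negative control wells and 100% = positive control rescue; higher means more ATP so stronger rescue from cytokine killing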
PP5 primary = blocks human protein phosphatase 5 activity; 320,000 tested, 0.18% active; P53041; purified PP5c, OMFP substrate fluorescence; inhibition, % at 6.7 µM;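 active means inhibition above the campaign's mean inhibition across all tested compounds plus 3 SD, cut at about 9.5% in these data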;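 further: 0% = DMSO only and 100% = 100 µM cantharidin control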
Target sequence (P53041 whole entry, looked up): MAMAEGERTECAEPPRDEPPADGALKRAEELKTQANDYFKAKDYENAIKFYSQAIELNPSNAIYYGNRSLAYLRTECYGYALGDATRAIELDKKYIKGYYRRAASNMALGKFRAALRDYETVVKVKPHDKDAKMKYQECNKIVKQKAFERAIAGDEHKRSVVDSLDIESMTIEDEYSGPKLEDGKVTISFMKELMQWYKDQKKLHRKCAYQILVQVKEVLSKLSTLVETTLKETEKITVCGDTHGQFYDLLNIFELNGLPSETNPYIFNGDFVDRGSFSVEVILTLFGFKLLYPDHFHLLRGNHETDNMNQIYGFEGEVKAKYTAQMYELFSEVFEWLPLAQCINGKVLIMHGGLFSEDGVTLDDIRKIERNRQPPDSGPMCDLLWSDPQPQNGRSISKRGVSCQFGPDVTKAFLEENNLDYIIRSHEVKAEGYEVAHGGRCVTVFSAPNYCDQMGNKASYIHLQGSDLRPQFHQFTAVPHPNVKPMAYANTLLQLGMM
The depositor's hits bear a star; ? = inconclusive; . = not tested or not shown.

SMILES	SKKanGAS inh	PP1 counter	CSC inhib	Beta apoptosis	PP5 primary
CN(C)CCCNc1cc(C(C)(C)C)nc2c(-c3ccccc3)cnn12	28.7	1.3	99.5*	113.4*	2.8
Cc1ccc(NC(=O)/C(=C\c2ccc([N+](=O)[O-])cc2)NC(=O)c2ccccc2)cc1	6.2	0.3	-13.5	-2.1	-1.1
Cc1csc(NC(=O)c2ccc(COc3ccccc3)o2)n1	-3.0	3.3	79.0*	-0.1	1.1
Cc1ccc(Cn2c(O)c(N=NC(=S)Nc3ccccc3F)c3ccccc32)cc1	61.2*	-1.1	26.9	14.3	0.6
Clc1cccc(-c2nnc(SC/C=C/c3ccccc3)n2Cc2ccco2)c1	.	16.0*	32.7	-2.7	2.3
Cc1nc2nc(-c3ccccc3)cc(=O)n2[nH]1	-1.5	0.8	-0.1	.	0.9
CCCOC(=O)C(=O)NNc1ccccc1	5.1	-0.7	?	-1.4	2.4
Cc1cc(NC(=O)CSc2ccc(Cl)cc2)no1	-0.1	-0.6	-5.1	-19.7	0.7
Cc1cc(N/N=C/c2cccc(Br)c2)nc2ccccc12	90.8*	3.5	13.2	6.2	4.8
CC1(C)CC2CC(C)(CN2/C=C2/CCCCC2=O)C1 (stereo not given)	-6.6	8.1	0.1	-4.2	-0.4
COc1cccc(OC)c1OC(=O)/C=C/c1ccc(C)o1	9.4	9.0	-2.0	-3.1	1.9
CCOC(=O)c1ccc(COC(=O)c2ccc3c(c2)-c2ccccc2C3=O)cc1	7.7	-2.8	10.3	-2.1	-1.7
C[C@@H]1COC(=O)[C@H](Cc2ccc(F)cc2)CC/C=C/C[C@@H](CC(=O)N[C@@H](CO)Cc2ccccc2)C(=O)N1	.	.	-5.1	-5.3	.
Cc1ccc(S(=O)(=O)NCc2ccncc2)c(C)c1C	-6.7	-2.1	-10.8	115.6*	-1.9
COCCN(CCOC)S(=O)(=O)c1ccc(C(=O)Nc2nnc(COC)o2)cc1	-3.8	-6.5	-8.4	3.0	-1.4
O=C(O)c1ccccc1NC(=S)NC(=O)c1sc2ccccc2c1Cl	.	2.3	2.8	-4.3	0.6
Cc1ccc(N(CC(=O)NCc2ccc(F)cc2)C(=O)c2snc(C(N)=O)c2N)cc1C	15.2	4.7	7.5	2.7	3.6
COc1ccc(S(=O)(=O)N2CCC(C(=O)N(C)Cc3ccc(C)o3)CC2)cc1OC	.	-1.6	.	-1.6	-2.0
COc1ccc(S[C@@H](CCN2CC[C@H](NC(=O)OCc3ccccc3)CCC2=O)c2ccccc2)cc1	.	.	82.4*	3.4	.
COc1ccccc1NC(=O)c1ccc(C(=O)Nc2ccccc2OC)nc1	1.1	-1.2	6.7	-4.0	1.4
CCN(c1ccccc1)S(=O)(=O)c1ccc(C(=O)N(CCCN(C)C)c2nc3cc4c(cc3s2)OCO4)cc1	2.5	3.6	5.2	-12.7	1.4
CN(C)C(CNC(=S)Nc1ccccc1Cl)c1cccnc1 (stereo not given)	-2.6	1.6	-2.4	-1.6	1.7
CCOC(=O)C1=C(O)c2ccccc2C(=O)/C1=C\c1ccc(CC)cc1	81.3*	0.8	26.8	-8.3	2.2
COC(=O)c1ccc2c(c1O)C(=O)c1ccccc1C2=O	70.5*	-5.8	96.0*	16.1	1.9
OCCCNC(=S)Nc1ccc(Br)cc1Cl	0.8	-5.7	6.9	-4.2	0.8
SMILES	SKKanGAS inh	PP1 counter	CSC inhib	Beta apoptosis	PP5 primary
Cc1cc(N2C(=O)C(O)=C(C(=O)c3ccc(C)o3)C2c2cccs2)no1 (stereo not given)	7.0	6.5	-8.0	-2.8	-1.0
COc1cccc(CNC(=O)CN2C(=O)COc3ccc(S(=O)(=O)N4CCCCC4)cc32)c1	1.6	4.3	0.9	-1.8	2.1
Cc1cccc2[nH]c3c(N4CC=C(c5ccc(F)cc5)CC4)ncnc3c12	82.1*	0.2	77.9*	3.3	4.1
COc1ccc(C)cc1S(=O)(=O)Nc1ccc2c(c1)OCCO2	5.2	2.0	19.2	-5.3	-0.4
O=Cc1cc2ccccc2nc1SCc1ccc(Cl)c(Cl)c1	45.2	1.3	93.6*	56.9	-0.6
CCOc1ccc(N/C(N)=N/c2nc(CSc3nnnn3-c3ccccc3)cc(=O)[nH]2)cc1	-1.7	0.7	.	1.7	0.8
O=C(CCc1nnc(C2CCCCC2)o1)N1CCC(Oc2cccnc2)CC1	-0.5	2.2	13.7	-2.4	3.4
